Test [1] is described as follows: Quantitative High-Throughput drug screen in 47 multiple myeloma cell lines against the NCATS MIPE library collection: KMS28PE_JCRB cell viability assay (AID 1918983). Further: nearly all actives have a fitted effect of over 35% in size. Put shortly: (§1)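 qHTS format: cells plated (500/well), pin-dosed with MIPE 4.0 compounds, kept 48 h at 37 °C. Readout was CellTiter-Glo luminescence, median RLU.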
The nature of test [2]: Quantitative High-Throughput drug screen in 47 multiple myeloma cell lines against the NCATS MIPE library collection: L363_DSMZ cell viability assay (AID 1918984). Further: nearly all actives have a fitted effect of over 40% in size. The settings on record: L363 myeloma viability, CellTiter-Glo ATP luminescence, 48 h; viability (% of control): at 45.8 µM (top of the series). Put shortly:
as §1

A short description of test [3]: Quantitative High-Throughput drug screen in 47 multiple myeloma cell lines against the NCATS MIPE library collection: OCIMY7_PLB cell viability assay (AID 1918987). Further: nearly all actives have a fitted effect of over 65% in size. To be noted: OCI-MY7 myeloma viability, CellTiter-Glo ATP, 48 h; viability (% of DMSO): at 45.8 µM (top of the series). Summed up: as §1
A general note: In ATP-based viability assays light output follows the ATP content of the culture.

The nature of test [4]: Quantitative High-Throughput drug screen in 47 multiple myeloma cell lines against the NCATS MIPE library collection: OCIMY5_PLB cell viability assay (AID 1918988). Further: nearly all actives have a fitted effect of over 65% in size. Put shortly: as §1
Test [5] can be described thus: Quantitative High-Throughput drug screen in 47 multiple myeloma cell lines against the NCATS MIPE library collection: OPM1_PLB cell viability assay (AID 1918989). Further: nearly all actives have a fitted effect of over 40% in size. Put shortly:
as §1

Test [6] in a line: Quantitative High-Throughput drug screen in 47 multiple myeloma cell lines against the NCATS MIPE library collection: U266_ATCC cell viability assay (AID 1919864). Further: nearly all actives have a fitted effect of over 35% in size. Summed up: as §1
The nature of test [7]: Quantitative High-Throughput drug screen in 47 multiple myeloma cell lines against the NCATS MIPE library collection: XG6_PLB cell viability assay (AID 1919865). Further: nearly all actives have a fitted effect of over 40% in size. Summed up: as §1
A short description of test [8]: Quantitative High-Throughput drug screen in 47 multiple myeloma cell lines against the NCATS MIPE library collection: XG1_PLB cell viability assay (AID 1919866). Further: nearly all actives have a fitted effect of over 35% in size. Summed up: as §1
The nature of test [9]: Quantitative High-Throughput drug screen in 47 multiple myeloma cell lines against the NCATS MIPE library collection: VP6_DJ cell viability assay (AID 1919867). Further: nearly all actives have a fitted effect of over 40% in size. Put shortly: as §1
Test [10] in a line: Quantitative High-Throughput drug screen in 47 multiple myeloma cell lines against the NCATS MIPE library collection: PE2_PLB cell viability assay (AID 1919869). Further: nearly all actives have a fitted effect of over 35% in size. Summed up: as §1
The nature of test [11]: Quantitative High-Throughput drug screen in 47 multiple myeloma cell lines against the NCATS MIPE library collection: PCM6_Riken cell viability assay (AID 1919870). Further: nearly all actives have a fitted effect of over 30% in size. Summed up:
as §1

Test [12] can be described thus: Quantitative High-Throughput drug screen in 47 multiple myeloma cell lines against the NCATS MIPE library collection: SKMM1_PLB cell viability assay (AID 1919863). Further: nearly all actives have a fitted effect of over 35% in size. To be noted: SKMM1 myeloma viability, CellTiter-Glo ATP, 48 h; viability: hits give low values. Summed up: as §1
The nature of test [13]: Quantitative High-Throughput drug screen in 47 multiple myeloma cell lines against the NCATS MIPE library collection: UTMC2_PLB cell viability assay (AID 1919868). Further: nearly all actives have a fitted effect of over 55% in size. To be noted: CellTiter-Glo ATP luminescence, 48 h; viability (% of DMSO control): at 45.8 µM (top of the series). Summed up: as §1
Test [14] in a line: Quantitative High-Throughput drug screen in 47 multiple myeloma cell lines against the NCATS MIPE library collection: RPMI8226_ATCC cell viability assay (AID 1919871). Further: nearly all actives have a fitted effect of over 30% in size. Put shortly:
as §1

Test [15] in a line: Quantitative High-Throughput drug screen in 47 multiple myeloma cell lines against the NCATS MIPE library collection: KMS11_JCRBsus cell viability assay (AID 1919873). Further: nearly all actives have a fitted effect of over 50% in size. Summed up: as §1
The nature of test [16]: Quantitative High-Throughput drug screen in 47 multiple myeloma cell lines against the NCATS MIPE library collection: KMS34_JCRB cell viability assay (AID 1918985). Further: nearly all actives have a fitted effect of over 40% in size. Summed up: as §1
Test [17] can be described thus: Quantitative High-Throughput drug screen in 47 multiple myeloma cell lines against the NCATS MIPE library collection: KMS28BM_JCRB cell viability assay (AID 1919874). Further: nearly all actives have a fitted effect of over 35% in size. Summed up: as §1
A short description of test [18]: Quantitative High-Throughput drug screen in 47 multiple myeloma cell lines against the NCATS MIPE library collection: OPM2_DSMZ cell viability assay (AID 1919872). Further: nearly all actives have a fitted effect of over 30% in size. Summed up: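 CellTiter-Glo ATP luminescence gave viability after 48 h compound treatment at 37C of 500 multiple myeloma cells per well. Normalisation used DMSO-only wells as 100% and media-only wells as 0% viability; primary qHTS of approved and investigational drugs.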

Results filed as inconclusive are left out. Unmarked numbers belong to inactive results. The source made the active and inactive calls. The call rests on the fitted dose curve; in most records, active means well fitted cell-killing curve with a large enough effect; inconclusive means small, poorly fitted or top-dose-only effect, or effect the other way; inactive means no such curve, though single readings can be large or run the other way.
Potency means the concentration at half of the fitted maximal effect.

As for `Cc1nc(NC(=O)N2CCC[C@@H]2C(N)=O)sc1-c1csc(C(C)(C)C)n1`, the Potency in test [1] is 3.72 µM (active); in test [2], 0.833 µM (active); in [3] it was 3.32 µM (active); in [4], 14.8 µM (active); in [5], 14.8 µM (active); in test [6] it was 9.35 µM (active). The Potency in test [7] is 4.69 µM (active); in [8], 3.32 µM (active); in test [9] it was 0.264 µM (active); in [10], 5.9 µM (active); in test [11] it was 4.69 µM (active).
Regarding `Cn1c(=O)c(-c2c(Cl)cccc2Cl)cc2cnc(Nc3cccc(C(=O)O)c3)nc21`, the Potency in test [1] was 5.26 µM (active); in test [2] it was 0.59 µM (active); in test [4], 13.2 µM (active); in test [12], 2.09 µM (active); in [7] it was 0.187 µM (active); in [8] it was 0.296 µM (active). The Potency in test [9] was 0.235 µM (active); in test [11], 0.0469 µM (active). For the same molecule, the Potency result in [5], in test [6], in test [10], in test [14] and in test [15] was “inactive” in each case. Also, the viability (% of DMSO control) in test [13] was 127% (active).
On to `CC(C)(O)CC(=O)NCCn1ccc2ncnc(Nc3ccc(Oc4cccc(C(F)(F)F)c4)c(Cl)c3)c21`, for which the Potency in test [1] was 26.4 µM (active); in test [16] it was 23.5 µM (active); in test [3] it was 13.2 µM (active); in [4], 1.18 µM (active); in test [5], 26.4 µM (active); in [12], 23.5 µM (active). Further, the Potency in [6] is 16.6 µM (active); in [10], 23.5 µM (active); in test [17], 26.4 µM (active). Moreover, the Potency result in [9] is “inactive”.
What is called viability is a read-out of living cells in per cent, often relative to untreated cells. As to `C[C@H](CCC(=O)O)[C@H]1CC[C@H]2[C@H]3[C@@H](CC[C@]12C)[C@@]1(C)CC[C@@H](O)C[C@H]1C[C@@H]3O`, the Potency result in test [1], in [2], in test [3], in [5], in test [13] and in test [10] was “inactive” each time. The Potency entry in test [15] was “inactive”. In [12], the viability was 120%. For the same molecule, the Potency in test [9] is 20.9 µM (active); in [18], 6.62 µM (active).
For the molecule `C=C[C@@H]1CN2CCC1C[C@@H]2C(O)c1ccnc2ccc(OC)cc12` (stereo not given in full), the Potency is 16.6 µM (active) in [1], 3.32 µM (active) in test [4] and 10.5 µM (active) in test [6]. Also, the Potency result in test [2], in [13], in test [10], in [18] and in [15] was “inactive” in each case.
`CC1(C)CC(=O)c2c(C(F)(F)F)nn(-c3ccc(C(N)=O)c(NC4CCC(O)CC4)c3)c2C1` (stereo not given): the Potency is 0.118 µM (active) in [1]; 0.105 µM (active) in [16]; 0.0662 µM (active) in [3]; 0.118 µM (active) in test [4]; 0.105 µM (active) in test [5]; 0.187 µM (active) in test [12]. The Potency was 0.0935 µM (active) in [6]; 0.118 µM (active) in test [10]; 0.166 µM (active) in test [18]; 0.0118 µM (active) in test [15]; 0.0372 µM (active) in test [17].
As to `Clc1ccc(COC(Cn2ccnc2)c2ccc(Cl)cc2Cl)c(Cl)c1` (stereo not given), the Potency is 18.7 µM (active) in test [1]; 20.9 µM (active) in test [2]; 26.4 µM (active) in test [4]; 18.7 µM (active) in [5]; 20.9 µM (active) in test [12]; 18.7 µM (active) in [7]. The Potency in test [9] is 18.7 µM (active); in [11], 20.9 µM (active); in [15], 23.5 µM (active).
As for `O=C1CCCC(=O)C1C(=O)c1ccc(C(F)(F)F)cc1[N+](=O)[O-]`, the Potency result in [1], in test [2], in test [3], in test [5], in [7] and in test [8] was “inactive” each time. The Potency result in [10], in [11], in test [15] and in test [17] was “inactive” in each case. In test [6], the Potency is 20.9 µM (active).
For the molecule `CCN1CCC(n2cc(CNc3cc(Cl)c4ncc(C#N)c(Nc5ccc(F)c(Cl)c5)c4c3)nn2)CC1`, the Potency in test [1] was 7.43 µM (active); in test [2] it was 4.69 µM (active); in [4], 4.18 µM (active); in [5] it was 18.7 µM (active); in test [12] it was 5.9 µM (active); in test [6], 20.9 µM (active). Further, the Potency in test [7] was 14.8 µM (active); in [8], 23.5 µM (active); in [11] it was 20.9 µM (active); in test [14] it was 16.6 µM (active); in [15], 20.9 µM (active); in test [17], 20.9 µM (active).
As for `Cc1nc(C(=O)NCC(=O)O)c(O)c2ccc(Oc3ccccc3)cc12`, the Potency entry in test [1], in test [2], in [3], in test [4], in test [5] and in [13] was “inactive” each time. Further, the Potency entry in test [10], in test [14], in test [18], in [15] and in test [17] was “inactive” in each case.
On to `CNC(=O)c1cc(Oc2ccc(NC(=O)Nc3ccc(Cl)c(C(F)(F)F)c3)c(F)c2)ccn1`, for which the Potency in test [1] is 20.9 µM (active); in test [2], 6.62 µM (active); in test [12], 20.9 µM (active); in test [7], 0.935 µM (active); in [8], 2.64 µM (active); in [13], 3.72 µM (active). Besides, the figures for the Potency in test [10], in [18] and in [15] were 3.32 µM (active), 18.7 µM (active) and 14.8 µM (active), respectively.
Take `COc1c(C)c2c(c(O)c1CC=C(C)CCC(=O)O)C(=O)OC2`: the Potency in test [1] was 4.69 µM (active); in [3], 4.69 µM (active); in test [4], 7.43 µM (active); in test [5], 11.8 µM (active); in test [12] it was 5.26 µM (active); in [6], 8.33 µM (active). Also, the Potency was 3.32 µM (active) in test [7]; 5.9 µM (active) in test [9]; 3.32 µM (active) in test [10]; 7.43 µM (active) in [14]; 11.8 µM (active) in test [18]; 2.64 µM (active) in [17]. For the same molecule, the Potency entry in [11] is “inactive”.
On to `COc1cc2c(cc1OC)CC(=O)N(CCCN(C)C[C@H]1Cc3cc(OC)c(OC)cc31)CC2`, for which the Potency result in test [1], in test [3], in test [7], in test [8], in [11] and in test [18] was “inactive” each time. Further, in [17], the Potency entry is “inactive”. In addition, the Potency was 16.6 µM (active) in test [4], 16.6 µM (active) in [6] and 11.8 µM (active) in test [14].
With `COc1ccc(C=CC(=O)Nc2ccccc2C(=O)O)cc1OC`, the Potency result in test [1], in [16], in [5], in [11] and in test [18] was “inactive” in each case. The Potency in [8] is 6.62 µM (active); in test [10], 14.8 µM (active).
`CC1CCN(c2cc(N3CCN(C)CC3)ccc2NC(=O)c2cc(C#N)c[nH]2)CC1`: the Potency in [1] was 23.5 µM (active); in [16], 20.9 µM (active); in test [11] it was 7.43 µM (active); in [14], 18.7 µM (active). Moreover, the Potency result in [5], in [7], in test [10], in [15] and in test [17] was “inactive” each time.

For the origin of these results see PubChem BioAssay (NCATS).
